Bioassay records as filed in PubChem BioAssay.
HT1080 IDH1KD tx: kills HT-1080 cells with IDH1 knockdown | HT-1080 IDH1 knockdown viability, ATP luminescence, 48 h | Potency, µM (series often up to 46.1 µM), without a hit: top-dose activity, negative = toxicity, usual class: cytotoxic | 2% of 360,000 active;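 also: potency is read from the fitted curve at half-maximal effect; 0% = DMSO wells and -100% = cell-free medium wells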
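Luminescent ATP read-out (CellTiter-Glo, 10 min at room temperature) after 48 h compound exposure at 37 °C gave viability of IDH1-knockdown HT-1080 cells. Activity was normalised to DMSO and cell-free wells, then fitted as concentration-response curves.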
HT1080-NT tox: kills 2HG-producing HT-1080-NT fibrosarcoma cells; HT-1080-NT fibrosarcoma viability, CellTiter-Glo ATP luminescence, 48 h; Potency, µM (titrated, usually from 46.1 µM), without a hit: at the top dose activity, negative = less viability, actives largely listed as cytotoxic; 1.6% of 360,000 active;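 also: NT is the 2HG producing partner of a matched IDH1 knockdown line; potency is read from the fitted curve at half-maximal effect; 0% = DMSO-treated cells and -100% = media-only wells without cells; nearly all actives have a fitted effect of over 55% in size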
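Viability by CellTiter-Glo luminescence after 48 h compound exposure at 37C of HT-1080-NT cells (750/well, RPMI, 5% FBS). % activity scaled between DMSO wells and medium-only wells, then curve-fitted and categorized by curve class.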
IL1B secr inh: inflammasome signaling inhibition, IL-1 beta readout; activity change, % at 57.5 µM; THP-1 LPS/ATP IL-1B secretion, AlphaLISA, 16 h; hits give low values; 4.7% of 360,000 active; in the data active = activity change below about -50%; inconclusive = mostly about -30% to -49%
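THP-1 cells pretreated 1 hr with compounds (up to 57.5 uM final), then stimulated with LPS (250 ng/mL final) plus ATP (1.25 mM final); secreted IL-1B measured by AlphaLISA after 16 hr, decreased signal indicating inhibition.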
uPA generation: blocks generation of uPA at the cell surface; cell surface uPA generation assay, qHTS; Potency, µM (titrated, usually from 38.3 µM), for inactives: at the top dose activity change, negative = inhibition, usual class: inhibitors; 0.31% of 330,000 active; AID 540303; active = well fitted inhibition curve with a large enough effect; inconclusive = small, poorly fitted or top-dose-only effect; inactive = no such curve, though single readings can be large or run the other way; tested in mouse RAW 264.7 cells; also: potency is read from the fitted curve at half-maximal effect; nearly all actives have a fitted effect of over 55% in size
DT40 TDP1 CPT: DT40-hTDP1 cell growth loss with CPT. chicken DT40 Tdp1-/-;hTDP1 cells + 20 nM CPT, ATP luminescence, 48 h. Potency, µM (titrated, usually from 46.2 µM), for the others: top-dose activity change, negative = growth inhibition, usual class: inhibitors. 12% of 420,000 active. AID 686979; also: potency is read from the fitted curve at half-maximal effect; nearly all actives have a fitted effect of over 55% in size
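Cell growth measured by CellTiter-Glo luminescence after a minimum 48 h, 37 C compound exposure with 20 nM CPT in Tdp1-knockout DT40 cells stably expressing hTDP1, seeded 400/well; qHTS titration format.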
DT40 TDP1 no CPT: qHTS for Inhibitors of human tyrosyl-DNA phosphodiesterase 1 (TDP1): qHTS in cells in absence of CPT; AID 686978, 2013; 15% of 420,000 active; Potency, µM (highest dose often 46.2 µM), for inactives: at the top dose activity change, negative = growth inhibition, actives largely listed as inhibitors; DT40 Tdp1-/- hTDP1 cells, no CPT, ATP luminescence, 48 h; also: potency is read from the fitted curve at half-maximal effect; nearly all actives have a fitted effect of over 55% in size
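Growth of hTDP1-complemented DT40 Tdp1-knockout cells is measured by ATP luminescence after at least 48 hr compound exposure at 37 °C, with DMSO substituting for the 20 nM CPT used in the parallel screen.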
* marks the source's active call; other numbers are inactive results; i = inactive; ? = inconclusive; · = no result shown; [ ] = another dose, or the depositor's remark. Only some compounds are listed: those with a hit (about 19% of all), similar ones and a draw of the others. Unless noted, calls follow the shape of the dose curve; as a rule, active = well fitted curve in the direction sought with a large enough effect; inconclusive = small, poorly fitted or top-dose-only effect, or another doubt; inactive = no such curve, though single readings can be large; an effect the other way counts as inactive or inconclusive. Unless noted, % is scaled to controls: 0 for no effect and ±100 for the full control effect.

SMILES	HT1080 IDH1KD tx	HT1080-NT tox	IL1B secr inh	uPA generation	DT40 TDP1 CPT	DT40 TDP1 no CPT
CCOC(=O)c1sc(NC(=O)CSc2nnc(Cc3ccccc3)o2)c(C#N)c1C	-4%[9.24 µM]	8%	-19	-9%	12µM*	16µM*
CCCCc1c(C)nc(Nc2ccc(OC)cc2)[nH]c1=O	2%	20%	2	-1%	?	13µM*
COc1cc2c(NC3CCN(C)CC3)nc(N3CCCN(C)CC3)nc2cc1OCCN(C)C	-1%	3%	·	·	11µM*	11µM*
C#CCOCCOCCOCCNc1nc(N2CCN(C(=O)[C@H](CCC(=O)O)n3cc(C(N)[C@H](C)CC)nn3)CC2)nc(N2CCN(C(=O)[C@H](CCC(=O)O)n3cc(C(N)[C@H](C)CC)nn3)CC2)n1 (stereo partly drawn)	-2%	2%	3	?	9%	?
CCOc1cc(-c2ccc(OC(=O)c3ccc(Cl)cc3)c(OC)c2)cc(=O)c2c(C)oc(C)c12	·	·	·	·	4.6µM*	5.2µM*
CC(Oc1ccc(Cl)cc1)C(=O)Nc1sccc1C(N)=O (stereo not drawn)	-10%	-15%	-62*	-5%	?	16µM*
CCOc1ccc(CCNC(=O)CCCn2c(=O)c3cccn3c3ccccc32)cc1	·	·	·	·	18µM*	23µM*
O=C(N/N=C/c1ccc(-c2cccc(C(F)(F)F)c2)o1)c1cccc(F)c1	?	?	0	·	18µM*	14µM*
O=C(NCc1cccnc1)c1ccc(S(=O)(=O)Nc2ccccc2)cc1	1%	2%	16	-1%	-17%	-15%
O=C1c2sc3nc4n(c(=O)c3c2CCC1Br)CCCCC4 (stereo not drawn)	-5%	7%	-93*	-5%	3.3µM*	2.9µM*
CN(Cc1ccccc1)C(=O)[C@@H]1CCCN1C(=O)[C@@H]1CCCN1C(=O)OC(C)(C)C	7%	14%	0	·	-22%	-28%
CCOc1ccc(NC(=O)NNC(=O)C(C)Oc2ccccc2OC)cc1 (stereo not drawn)	-3%	9%	i	1%	14%	12%
Cc1ccc(N(Cc2cc(=O)[nH]c3ccccc23)C(=O)CCl)c(C)c1	5.2µM*	4.6µM*	-105*	-4%	15µM*	15µM*
CC(C)NC(=O)Nc1nnc([C@@H]2C[C@H](O)[C@@H](CO)O2)s1	0%	-5%	-12	·	-3%	-6%
Cc1ccc(N=C2NC(=O)/C(=C/c3cccs3)S2)cc1C	-15%	-10%	-6	-1%	13µM*	10µM*
CCC(=O)/C=C1/Sc2ccc(OC)cc2N1CC	1%[9.24 µM]	-5%	0	-11%	10µM*	?
CCCNC(=O)c1cc(S(=O)(=O)N2CCc3ccccc32)cn1C	-12%	3%	37	?	23µM*	18µM*
c1ccc2c(c1)-c1nc3ccccc3cc1C2N1CCCCC1 (stereo not drawn)	2%	0%	27	·	16µM*	16µM*
Cc1ccc(OCC(=O)NCc2n[nH]c(=O)c3ccccc23)cc1	1%	-2%	19	4%	6%	-7%
O=C(Nc1ccccc1F)c1nc[nH]c1C(=O)NCc1ccccc1	-17%	-12%	19	·	?	?
Cc1ccc(Cl)cc1-n1nnc(-c2nc(-c3ccc4c(c3)OCO4)no2)c1C	·	·	·	·	?	21µM*
O=C(COc1ccccc1)NC(=S)N1CCc2ccccc21	3%	-1%	15	0%	?	16µM*
O=C(Cn1ccc(NC(=O)OCc2ccccc2)nc1=O)NCCc1c[nH]c2ccccc12	-5%	?	4	2%	?	?
Nc1sc(Cc2ccccc2)cc1C(=O)c1c(-c2ccccc2)[nH]c2ccccc12	4.6µM*	7.3µM*	-12	·	3.7µM*	4.6µM*
CCCNC(=O)C1(C)CCCN(Cc2cccc(Oc3ccccc3)c2)C1 (stereo not drawn)	-28%	-17%	-2	·	?	?
SMILES	HT1080 IDH1KD tx	HT1080-NT tox	IL1B secr inh	uPA generation	DT40 TDP1 CPT	DT40 TDP1 no CPT
Cc1ccc(NC(=O)c2ccc(OCc3c(C)noc3C)cc2)cc1C	-21%	?	-88*	-7%	?	?
Cc1cc(C)nc(NN=C(c2ccccc2)c2ccccc2)n1	14%	12%	20	-14%	16µM*	10µM*
CN(CC(=O)NCCc1ccc(F)cc1)Cc1cccc(Cl)c1	-10%	-17%	?	3%	-17%	?
O=C(NCc1ccccc1Cl)c1ccc(NC(=O)N2CCCCc3ccccc32)cc1	·	·	·	·	-3%	-9%
COc1cc(C(=O)Nc2ccc(-c3nc4ccccc4o3)c(O)c2)cc(OC)c1OC	·	·	·	·	6%	-13%
CC(C)c1cccc(C(C)C)c1NC(=O)CN1C(=O)NC2(CCCCCCC2)C1=O	3%	3%	-3	10%	16%	9%
COC(=O)c1ccc(CNC(=O)Cn2cnc3c(SC)nc(N)nc32)cc1	0%	-7%	43	0%	23µM*	?
Nc1[nH]c(C(=O)c2ccccc2)c(-c2ccc(Br)cc2)c1C(=O)NCCc1c[nH]c2ccccc12	-19%	-10%	?	·	?	18µM*
CC(C)=CCC[C@H](C)C[C@@H]1Cc2[nH][nH]c(=O)c2[C@@H](c2ccc(F)cc2)O1	-28%	-30%	-17	·	?	?
Oc1ccc(Nc2nc(-c3ccccc3F)nc3ccccc23)cc1	-3%	-10%	0	?	-17%	-21%
CCCc1c(C)nc(N2CCN(c3ccc(F)cc3)CC2)[nH]c1=O	4%	3%	8	27%	?	?
CC(C)C(C(=O)NC1CCCC1)N(CC1CCCO1)C(=O)CNS(=O)(=O)c1ccccc1 (stereo not drawn)	13%	1%	3	6%	-5%	-1%
O=C(Nc1cccc(F)c1)N1CCC2(CCNCC2)CC1	·	·	·	·	-26%	?
Cc1ccc(C2=NN=C(NC(=O)CSc3nncn3C)SC2)cc1	?	?	?	-6%	?	?
CCOC(=O)c1ccc(NC2=CC(c3ccc(F)cc3)N(c3ccc(C(=O)OCC)cc3)C2=O)cc1 (stereo not drawn)	·	·	·	·	16µM*	18µM*
Cc1cc(N2CCN(S(=O)(=O)c3ccc(Cl)c(Cl)c3)CC2)c2ccccc2n1	?	?	-12	?	?	16µM*
CN(C)c1ccc(C2Nc3ccccc3C(=O)N2NS(C)(=O)=O)cc1 (stereo not drawn)	-3%	-1%	?	4%	-9%	16%
Cc1ccc(-n2nc3c(=O)n(CCCC(=O)N4CCC(C(N)=O)CC4)nc(C)c3c2C)cc1	1%	2%	-22	-3%	6%	8%
O=C(Nc1ccccc1N1CCOCC1)C1CCN(S(=O)(=O)c2ccccc2F)CC1	14%	20%	-1	1%	1%	0%
